In PubChem BioAssay AID868 (SRMLSC, 2007):
Among all 190,000 compounds or so, about 3,500 (1.8%) were called active. This is one part of a sample in which actives are shown more often than they occur. A number with no mark means an inactive call.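 The calls were made as follows: active = inhibition above a set limit, 3 SD over mean compound inhibition (cut at about 8.4% in these data); inactive = the rest.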

assay: RAM signaling blockers in budding yeast – dse1pr::URA3 reporter, 5-FOA selection, primary screen (AID 868);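 also: 0% = DMSO-only wells with no growth and 100% = 10 µM 1-NA-PP1 full growth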; settings: S. cerevisiae dse1pr::URA3 reporter, 5-FOA growth OD615, 2 d; at 50 µM; hits give high values; analog-sensitive cbk1-as2 kinase mutant strain

Row | SMILES | inhibition
1 | COc1cc(NC(=O)N2CCOCC2)cc(OC)c1 | 0.39%
2 | CCOC(=O)CC(=O)CSc1nc(-c2ccccc2)cc(-c2ccc(Cl)cc2)c1C#N | 13.1% (active)
3 | COc1cc(N2CCCC2)c(OC)cc1/C=C(/C#N)c1cccc(Br)c1 | 8.59% (active)
4 | CC1CCN(C2=NC(=O)/C(=C/c3cn[nH]c3-c3ccccc3)S2)CC1 | 9.65% (active)
5 | COc1cccc(-n2c(=S)sc3c(=O)n(-c4ccccc4OC)c(SCC4OCCO4)nc32)c1 | 7.01%
6 | COC(=O)c1ccc(NC(=O)c2ccco2)cc1 | 0.13%
7 | Cc1ccc(C2C3=C(Nc4[nH]n(-c5ccccc5)c(=O)c42)c2ccccc2C3=O)cc1 (centres undefined) | 4.88%
8 | O=C(CC1C(=O)NCCN1Cc1ccc(-c2ccccc2)cc1)NCc1ccncc1 (centres undefined) | -0.27%
9 | CCC(C)(C)NC(=O)CN(C(=O)CCC(=O)Nc1cc(C)ccn1)c1ccc2c(c1)OCCO2 | 1.5%
10 | COC(=O)C1=C(C(=O)OC)C(c2cc([N+](=O)[O-])ccc2O)c2sc(=O)[nH]c2S1 (centres undefined) | -0.84%
11 | Cn1nnnc1-c1cc(Cl)cc(Cl)c1 | -0.86%
12 | COC(=O)c1sc(NC(=O)c2csc3c2CCCC3)nc1C | 3.89%
13 | O=S(=O)(Nc1ncccn1)c1ccc(NS(=O)(=O)c2cccc(Cl)c2Cl)cc1 | 1.52%
14 | COCCCNC(=O)/C=C/c1ccc(OCc2c(F)cccc2Cl)cc1 | 0.89%
15 | O=C(COc1ccc(NC(=O)c2ccccc2[N+](=O)[O-])cc1)c1ccc(F)cc1 | 6.75%
16 | CCn1c(SCC(=O)N/N=C/C=C/c2ccccc2[N+](=O)[O-])nnc1-c1ccccc1 | 0.99%
17 | CCN(CCn1cccn1)Cc1nc(-c2ccc(C(=O)OC)cc2)no1 | 0.13%
18 | C=CCn1c(-c2ccc(Cl)cc2)ccc(C#N)c1=O | 10.6% (active)
19 | Cc1cc(C)cc(NC(=O)CSc2ccccc2)c1 | 1.47%
20 | O=C(O)CSc1nnc(-c2ccc3c(c2)OCO3)n1-c1ccccc1 | 3.54%

Row | SMILES | inhibition
21 | COc1ccc(Sc2nc(-c3ccccc3)ncc2OC)cc1 | 4.55%
22 | O=C(N/N=C/c1ccc(OCc2ccccc2)cc1)c1ccc(O)cc1 | 1.57%
23 | O=C(NCc1ccc(Cl)cc1)NCc1ccc(Cl)cc1 | 2.41%
24 | CN1C(=O)/C(=C/C=C2\SCCN2C)OC1=S | 2.52%
25 | COc1ccc2[nH]c(C)c(CCN(Cc3cccs3)C(=S)Nc3ccccc3OC)c2c1 | 2.4%
26 | Cn1c2ccccc2c(=O)c2c(O)cccc21 | 11.3% (active)
27 | CCC(C(=O)OCC(=O)Nc1ccccc1-c1ccccc1)c1ccccc1 (centres undefined) | 6.39%
28 | CC(NC(=O)CCC(=O)N1CCN(S(=O)(=O)c2ccc(Cl)cc2)CC1)c1ccccc1 (centres undefined) | 2.73%
29 | N/C(Cc1ccc([N+](=O)[O-])cc1)=N\OC(=O)COc1ccc2ccccc2c1 | 12% (active)
30 | COc1cc(NC(=O)COC(=O)CSc2ccc3ccccc3c2)c(C)cc1[N+](=O)[O-] | 2.2%
31 | COc1ccc(NC(=O)/C(C#N)=C\c2cc(OC)c(OCc3ccc(C(=O)O)cc3)cc2Br)cc1 | 8.75% (active)
32 | CC(C)OCCCNC(=O)c1ccc(C2SCC(=O)N2Cc2ccco2)cc1 (centres undefined) | 1.08%
33 | O=C(c1cccs1)n1nc(NCc2ccccc2)nc1NCc1ccccc1 | 11.2% (active)
34 | COc1ccc(-n2nc3c(c2NC(=O)Cc2cccc(C)c2)CS(=O)C3)cc1 (centres undefined) | 0.7%
35 | Cc1cccc(N=Nc2c(C)[nH]n(-c3ccccc3)c2=O)c1 | 7.54%
36 | COCCNC(=O)/C(C#N)=C/c1nc(N(C)C)n(-c2ccc(F)cc2)c1Cl | 0.24%
37 | Fc1ccccc1Cn1cnc(NC(=S)NCCc2ccccc2)n1 | 6.41%
38 | O=C(NC(=S)Nc1cccc(-c2ccc(CO)o2)c1)c1cccs1 | 9.61% (active)
39 | Cc1cc(C)n(-c2ccc3nncn3n2)n1 | 1.87%
40 | O=C(NCc1ccccc1)C1=C[C@H](C2CC2)C[C@H](OCc2ccc(CO)cc2)O1 | -0.5%

Row | SMILES | inhibition
41 | Cn1c(=NC(=O)c2ccc3c(c2)OCCO3)sc2cc(S(C)(=O)=O)ccc21 | 3.99%
42 | CCC1=C/C(=C\c2ccc3c(c2)OCO3)C(=O)S1 | 5.39%
43 | O=C(O)CSc1nccc2ccccc12 | 0.52%
44 | CC(=O)NC1C(OCc2ccccc2)OC(COC(C)=O)C(OC(C)=O)C1OC(C)=O (centres undefined) | 1.66%
45 | O=C(c1cc2sccc2n1Cc1ccc(F)cc1)N1CCc2ccccc21 | 2.22%
46 | CCOC(=O)CSC1=C(C#N)C(c2ccco2)C(C(=O)OCc2ccccc2)=C(C)N1 (centres undefined) | 17.6% (active)
47 | C#CCOCCOCCOCCNc1nc(N2CCN(C(=O)[C@H](C(C)C)n3cc(CCO)nn3)CC2)nc(N2CCN(C(=O)[C@H](C(C)C)n3cc(CCO)nn3)CC2)n1 | 1.36%
48 | C/C(N)=C(/C#N)C(=O)COC(=O)CNS(=O)(=O)c1ccc(C)cc1 | -0.96%
49 | Cc1cccc(OCCNC(=O)CSc2ccc(C(F)(F)F)cc2[N+](=O)[O-])c1 | 3.14%
50 | O=C(COC(=O)CNC(=O)c1ccccc1F)NCC(F)(F)F | 3.2%
51 | CCOc1ccc(Oc2nc(C)cc(OC)n2)nn1 | 0.41%
52 | O=C(CNC(=O)c1cc2c(s1)CCC2)Nc1ccccc1Br | 1.93%
53 | CC1CCN(C(=S)c2ccc(-c3ccc(Cl)cc3Cl)o2)CC1 | 15.1% (active)
54 | COc1cccc2cc(/C(C)=N/NC(=O)c3ccco3)oc12 | 1.11%
55 | C=CCOCCN(C)C1=NS(=O)(=O)c2ccccc21 | 2.38%
56 | O=C(Nc1ccccc1C(=O)N1CCCCCC1)c1ccccc1Cl | -0.13%
57 | Cc1onc(C(=O)NN)c1C(=O)N1CCN(C(c2ccccc2)c2ccccc2)CC1 | 0.14%
58 | CNC(=O)c1[nH]cnc1C(=O)N[C@@H](CC(C)C)C(=O)OC(C)(C)C | 0.13%
59 | Cc1nn(-c2ccccc2)c(Cl)c1C(=O)Nc1ccccc1 | 6.51%
